Reference: the supplement of paper PMC10811239

tested on: LEGO organoid PTCC (PTEN-/-; TP53-/-; CDKN2A-/-; CDKN2B-/-); assay: bioluminescence (viable cell) signal fold change after vs before treatment, normalised to DMSO (ratio); higher = more tumour cell growth / less inhibition; settings: 10 µM; treatment time 6 days
Description: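 Luc2-labelled iPSC-derived glioblastoma-like organoids (LEGOs, genotypes PT = PTEN-/-;TP53-/-, PTCC = plus CDKN2A/B-/-, PTN = plus NF1-/-) were treated with 10 uM drug for 6 days (applied every other day) at 37 C. Bioluminescence imaging was done before treatment and 2 days after the last dose. BLI signals were normalised to the DMSO control on the same day and then to the pre-treatment signal (N=3).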

Row | SMILES | bioluminescence
1 | Cl.Cn1c(CCCC(=O)O)nc2cc(N(CCCl)CCCl)ccc21 [Bendamustine hydrochloride] | 0.752
2 | COc1ccc(C(CN(C)C)C2(O)CCCCC2)cc1.Cl (configuration not stated) [Venlafaxine hydrochloride] | 0.737
3 | O=C(O)CCCc1ccc(N(CCCl)CCCl)cc1 [Chloroambucil] | 1.06
4 | Cc1cccc([C@H](C)c2cnc[nH]2)c1C.Cl [Dexmedetomidine HCl] | 1.39
5 | CCC1(c2ccc(N)cc2)CCC(=O)NC1=O (configuration not stated) [Aminoglutethimide] | 1.11
6 | CC(C)c1cccc(C(C)C)c1O [Propofol] | 0.675
7 | CCN(C)C(=O)Oc1cccc([C@H](C)N(C)C)c1 [Rivastigmine] | 0.555
8 | CCN(C)C(=O)Oc1cccc([C@H](C)N(C)C)c1.O=C(O)[C@H](O)[C@@H](O)C(=O)O [Rivastigmine tartrate] | 0.566
9 | Cc1n[nH]cc1-c1cc2[nH]c([C@@H]3CC4CCN3CC4)nc(=O)c2s1 [Simurosertib] | 1.46
10 | CN(C)C(=O)Oc1ccc[n+](C)c1.[Br-] [Mestinon] | 1.67
11 | COc1cc2c(cc1OC)[C@@H]1CC(=O)[C@@H](CC(C)C)CN1CC2.COc1cc2c(cc1OC)[C@H]1CC(=O)[C@H](CC(C)C)CN1CC2 [Tetrabenazine] | 1.1
12 | NCC1(CC(=O)O)CCCCC1 [Gabapentin] | 1.26
13 | NCC(CC(=O)O)c1ccc(Cl)cc1 (configuration not stated) [Baclofen] | 0.877
14 | CC[C@@H](C(N)=O)N1CCCC1=O [Levetiracetam] | 1.07
15 | CN[C@@H]1C[C@H]2O[C@@](C)([C@@H]1OC)n1c3ccccc3c3c4c(c5c6ccccc6n2c5c31)C(=O)NC4 [Staurosporine] | 0
16 | CCOC(=O)c1cncn1[C@H](C)c1ccccc1 [Etomidate] | 1.01
17 | CC(C)C[C@H]1C(=O)N2CCC[C@H]2[C@]2(O)O[C@](NC(=O)[C@@H]3C[C@@H]4c5cccc6[nH]cc(c56)C[C@H]4N(C)C3)(C(C)C)C(=O)N12.CC(C)[C@@]1(NC(=O)[C@@H]2C[C@@H]3c4cccc5[nH]cc(c45)C[C@H]3N(C)C2)O[C@@]2(O)[C@@H]3CCCN3C(=O)[C@H](Cc3ccccc3)N2C1=O.CC(C)[C@H]1C(=O)N2CCC[C@H]2[C@]2(O)O[C@](NC(=O)[C@@H]3C[C@@H]4c5cccc6[nH]cc(c56)C[C@H]4N(C)C3)(C(C)C)C(=O)N12.CCC(C)[C@H]1C(=O)N2CCC[C@H]2[C@]2(O)O[C@](NC(=O)[C@@H]3C[C@@H]4c5cccc6[nH]cc(c56)C[C@H]4N(C)C3)(C(C)C)C(=O)N12.CS(=O)(=O)O [Dihydroergotoxine mesylate] | 1.82
